In PubChem BioAssay (EPA / NIEHS):
Calls of active or inactive are those of the source. The calls were made as follows: active = hit-call score of the fitted dose curve at least 0.9, where 1 is the maximum; inactive = score below 0.9.

Experiment: ATG_E_Box_CIS: Attagene CIS-FACTORIAL HepG2 Assay for human Enhancer Box (E-box) (AID 2282936)
Details: HepG2 E-box cis-reporter transcription, actives raise or lower the signal
Procedure: ATG_CIS is a cell-based, multiplexed-readout assay that uses HepG2, a human liver cell line, with measurements taken at 24 hours after chemical dosing in a 24-well plate.ATG_E_Box_CIS is one of 52 assay component(s) measured or calculated from the ATG_CIS assay. It is designed to make measurements of mRNA induction, a form of inducible reporter, as detected with fluorescence intensity signals by Reverse transcription polymerase chain reaction (RT-PCR) and Capillary electrophoresis technology.Data from the assay component ATG_E_Box_CIS was analyzed into 1 assay endpoint. This assay endpoint, ATG_E_Box_CIS, was analyzed with bidirectional fitting relative to DMSO as the negative control and baseline of activity. Using a type of inducible reporter, measures of mRNA for gain or loss-of-signal activity can be used to understand the reporter gene at the transcription factor-level as they relate to the gene USF1. Furthermore, this assay endpoint can be referred to as a primary readout, because this assay has produced multiple assay endpoints where this one serves a reporter gene function. To generalize the intended target to other relatable targets, this assay endpoint is annotated to the dna binding intended target family, where the subfamily is basic helix-loop-helix protein.
Human liver HepG2 cells are transiently transfected with multiple reporter transcription units (MRTUs) in 6-well plates using FuGene 6 reagent (Roche; 3 ml FuGene/1 mg DNA). The MRTU constructs are regulated by a cis-regulating element (promoter). […] A major difference between the CIS and TRANS system is that in CIS activities of endogenous TFs are measured, whereas the TRANS assay evaluates changes in activities of exogenous, chimeric NR-Gal4 proteins. […] At the end of 24 hour incubation, total RNA was isolated using TriZol reagent (Invitrogen). The isolated RNA is then reverse-transcribed using oligo(dT) primer and Mo-MLV reverse transcriptase (Invitrogen) with DNAse I (Ambion) treatment for 30 min. The one-tenth of the produced cDNA was amplified by PCR using Taq DNA polymerase (Invitrogen) and two reporter sequence-specific primers. The PCR products were fluorescently labeled by primer extension with 6-arboxyfluorescein (6-FAM) 5'-labeled reporter sequence-specific primer (2 min at 95 C, 20 s at 68 C and 10 min at 72 C) and these products were digested with 5U of HpaI (New England Biolabs) for 2h at 37 C. The fragments were purified using Qiaquick PCR columns (Qiagen), analyzed on an ABI 3130xL genetic analyzer (Applied Biosystems) with peak positions identified by using a set of X-rhodamine (ROX)-labeled MapMarker1000 molecular weight standards (BioVentures). The raw capillary electrophoresis data was processed using Attagraph software (Attagene).
In the case of `CC(C)N(Cc1ccccc1)C(=O)C(C)(C)C`, the outcome is reported as “inactive”. In the case of `O=[N+]([O-])C(Br)(CO)CO`, the outcome is reported as “inactive”. For `Cc1ccc(N)c(N)c1`, the outcome was “inactive”. In the case of `Cc1cccc(N)c1N`, the outcome is reported as “inactive”. For `CCCCCCCCOC(=O)c1ccc(C(=O)OCCCCCCCC)c(C(=O)OCCCCCCCC)c1`, the outcome was “inactive”. In the case of `c1ccc2c(c1)-c1cccc3cccc-2c13`, the outcome is reported as “inactive”. With `Brc1ccc(Oc2ccccc2)cc1` the outcome was “inactive”. In the case of `CCOC(=O)[C@]1(c2ccccc2)Oc2ccccc2[C@@H]1N`, the outcome is reported as “inactive”. For `C1=Cc2cccc3cccc1c23`, the outcome was “inactive”. With `CCCSC(=O)N(CCC)CCC` the outcome was “inactive”. With `OCCCl` the outcome was “inactive”. With `Nc1ccc(N=Nc2ccccc2)cc1` the AC50 was 100 µM (active). For `CNC(=O)Oc1cccc2c1OC(C)(C)C2`, the outcome was “inactive”. For `[Cl-].[Cl-].[Hg+2]`, the outcome was “inactive”. For `CN(C)C(=O)Nc1ccc(Cl)cc1`, the outcome was “inactive”. With `O=Cc1ccco1` the outcome was “inactive”. With `Clc1ccc(Cl)c(Cl)c1` the outcome was “inactive”. In the case of `[O-][Cl+]O`, the outcome is reported as “inactive”. For `O=[N+]([O-])c1ccc(Oc2ccc(Cl)cc2Cl)cc1`, the AC50 was 71.5 µM (active). In the case of `CC(C)COC(=O)c1ccccc1C(=O)OCC(C)C`, the AC50 is reported as 100 µM (active). In the case of `CN(C)c1ccc(C(=O)c2ccc(N(C)C)cc2)cc1`, the outcome is reported as “inactive”. With `CCCCCOC(=O)c1ccccc1C(=O)OCCCCC` the outcome was “inactive”. With `CC(C)(C)OOC(C)(C)CCC(C)(C)OOC(C)(C)C` the outcome was “inactive”. For `Nc1ccc(Cc2ccc(N)cc2)cc1`, the outcome was “inactive”. With `C[N+](C)(C)CC1CO1` (stereo not given) the outcome was “inactive”. For `Oc1ccc2ccc3cccc4ccc1c2c34`, the outcome was “inactive”. With `Nc1ccc(Cl)cc1N` the outcome was “inactive”. With `O=C(N[C@H](c1ccccc1)[C@@H]1CN2CCC1CC2)c1c(Cl)ccc(C(F)(F)F)c1Cl` the outcome was “inactive”. In the case of `CCCCOC(=O)c1ccccc1C(=O)OCc1ccccc1`, the outcome is reported as “inactive”. With `COC(=O)Nc1nc2ccccc2[nH]1` the outcome was “inactive”. For `COC(=O)c1ccccc1N`, the outcome was “inactive”. In the case of `CN(C)[C@@H]1C(=O)C(C(N)=O)=C(O)[C@@]2(O)C(=O)C3=C(O)c4c(O)cccc4[C@@](C)(O)[C@H]3C[C@@H]12`, the outcome is reported as “inactive”. In the case of `c1ccc(N=Nc2ccccc2)cc1`, the outcome is reported as “inactive”. In the case of `COP(=S)(OC)SCN1C(=O)c2ccccc2C1=O`, the outcome is reported as “inactive”. With `N#CC(Br)(Br)C(N)=O` the outcome was “inactive”. For `CCNS(=O)(=O)C(F)(F)C(F)(F)C(F)(F)C(F)(F)C(F)(F)C(F)(F)C(F)(F)C(F)(F)F`, the outcome was “inactive”. With `O=P(OCCCl)(OCCCl)OCCCl` the outcome was “inactive”. With `c1ccc(NNc2ccccc2)cc1` the outcome was “inactive”. For `O=C(Oc1ccc(Br)cc1)N1CCN2CCC1CC2`, the outcome was “inactive”. In the case of `Clc1ccccc1Cl`, the outcome is reported as “inactive”.
